According to PubChem BioAssay AID588342 (National Center for Advancing Translational Sciences (NCATS), 2011):
Out of some 360,000 compounds screened, about 25,000 (6.9%) were called active. About 9% were inconclusive and are not listed. What follows is part of a selection rich in actives, with near analogues and random picks from the rest. Values without a mark were called inactive. Calls follow the shape of the dose curve; as a rule, active = well fitted inhibition curve with a large enough effect; inconclusive = small, poorly fitted or top-dose-only effect; inactive = flat fitted curve, though single readings scatter.

These compounds were tested against Luciferin 4-monooxygenase (Photinus pyralis) (UniProt P08659) (assay: qHTS profiling assay for firefly luciferase inhibitor/activator using purifed enzyme and Km concentrations of substrates (counterscreen for miR-21 project)). Settings: purified FLuc, luminescence inhibition; series mostly up to 57.5 µM; activity change, negative = inhibition: at the top concentration.
Procedure, shortened: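 Purified P. pyralis luciferase, 10 nM final, with Km-level 10 uM D-luciferin and 10 uM ATP in 50 mM Tris acetate pH 7.5, 10 mM Mg acetate, 0.01% Tween-20, 0.05% BSA; 6-point qHTS titration about 60 µM downward; luminescence read.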
Also: nearly all actives have a fitted effect of over 55% in size.
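For activity change, negative = inhibition in this document: plate controls were vehicle for no effect and reference inhibitor for full effect.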
Potency is read from the fitted curve at half-maximal effect.

Sequence of Luciferin 4-monooxygenase (Photinus pyralis) (P08659 whole entry, looked up): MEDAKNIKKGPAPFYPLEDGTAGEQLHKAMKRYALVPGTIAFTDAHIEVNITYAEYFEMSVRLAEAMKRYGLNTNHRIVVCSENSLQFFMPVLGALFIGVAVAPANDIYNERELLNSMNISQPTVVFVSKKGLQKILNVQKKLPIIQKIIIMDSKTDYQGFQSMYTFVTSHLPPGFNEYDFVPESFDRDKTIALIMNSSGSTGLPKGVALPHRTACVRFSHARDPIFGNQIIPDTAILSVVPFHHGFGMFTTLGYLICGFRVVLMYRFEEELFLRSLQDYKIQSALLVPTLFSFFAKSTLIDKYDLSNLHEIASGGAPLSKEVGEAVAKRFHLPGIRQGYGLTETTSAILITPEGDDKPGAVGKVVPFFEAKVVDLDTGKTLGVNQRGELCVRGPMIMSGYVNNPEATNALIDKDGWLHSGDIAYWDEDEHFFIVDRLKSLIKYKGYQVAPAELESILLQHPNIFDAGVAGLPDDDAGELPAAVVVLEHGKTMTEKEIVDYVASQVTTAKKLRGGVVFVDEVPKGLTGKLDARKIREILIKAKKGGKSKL

SMILES	Potency	activity change, negative = inhibition [%]
O=C(N/N=C/c1cccnc1)c1ccc(NC(=O)c2ccc(F)cc2)cc1		-5.04
Cc1cnc(NC(=O)CSc2nnc(-c3ccccc3)n2Cc2ccccc2)s1		-0.828
CCCn1c(C(O)c2ccc(OCC)cc2)nc2ccccc21 (stereo not given)		4.37
CCN(CC)c1ccc(C2C(C(N)=O)=C(C)Nc3nc(SCc4ccccc4)nn32)cc1 (stereo not given)		-0.212
O=C(Nc1ncccc1O)c1ccc(S(=O)(=O)N2CCCC2)cc1		-1.32
Cc1ccccc1CSc1nnc(-c2cccnc2)n1N		-0.836
CCOc1cc(C(=O)Nc2nnc3n2CCS3)cc(OCC)c1OCC		-0.836
CCC(C)Cn1c(O)cc2nn(-c3nc4ccccc4s3)c(=O)c-2c1C (stereo not given)	0.301 µM (active)	
C/C(=N/Nc1nc(-c2ccccc2)c(CC(=O)O)s1)c1ccccc1	5.36 µM (active)	
COCCCNC(=O)c1c(NC(=O)c2cc(=O)c3cc(C)c(C)cc3o2)sc2c1CCCC2		0.689
CCOC(=O)c1ccc(-c2ccc(/C=C(\C#N)C(=O)Nc3ccc(C)cc3)o2)cc1		-3.16
Cc1cc(C(=O)N/N=C/c2ccc(N3CCOCC3)cc2)c(C)o1	13.5 µM (active)	
Oc1ccc2ccccc2c1C=Nc1ccccc1	16.9 µM (active)	
CC(C)(C)c1ccc(C(=O)N2CCC(c3nc(-c4ccc(S(=O)(=O)N5CCCC5)cc4)no3)CC2)cc1		-17
COc1ccc(NC(=S)N2CCc3cc(OC)c(OC)cc3C2)cc1		-3.32
CCCNC(=O)Nc1ccccc1C(=O)Nc1ccc(OC)cc1		-14.9
Cc1ccn2c(Nc3ccc4c(c3)OCCO4)c(-c3ccc(C)s3)nc2c1	8.49 µM (active)	
COc1ccc(Cl)cc1NC(=O)CN(C)C(=O)CNC(=O)C12CC3CC(CC(C3)C1)C2		-0.933
COc1ccc2ccn(C)c2c1		-2.14
Cc1ccc(NC(=O)CCC(=O)N2CCC(c3ccccc3)=N2)cc1S(=O)(=O)N1CCCCC1		1.57
Cc1cc(NC(=O)[C@H](C)NC(=O)c2ccco2)ccc1Br		-6.64
CCc1ccc(NC(=O)N2CCc3ccccc3C2)cc1	12 µM (active)	
O=C(CCN1CCCO1)N1CCCC(N2CCN(c3cccc(C(F)(F)F)c3)CC2)C1 (stereo not given)		2.52
CCn1c(SCC(=O)Nc2nccs2)nnc1-c1ccncc1		-0.256
Cc1c(C(=O)N(C)C)sc2c1c(=O)n(-c1ccc(F)cc1)c(=O)n2CC(=O)N(C)c1ccccc1		0.935
COc1ccc(NC(=O)C2CCN(c3ccc(Sc4ccc(C)cc4)nn3)CC2)c(OC)c1		4.7
Cc1nnc(NC(=O)CSc2nc3c([nH]c4ccccc43)c(=O)n2-c2cccc(Cl)c2)s1		-1.54

SMILES	Potency	activity change, negative = inhibition [%]
O=C(CNc1ccccc1N1CCCC1=O)Nc1cc(Cl)ccc1-n1cncn1		4.94
Cc1ccc(C)c(N2CCN(C(=O)Cn3ncc4c(=O)oc5ccc(C)cc5c43)CC2)c1		2.16
Cn1nnnc1SCCCNCc1ccc(Cl)cc1		-1.11
COc1ccccc1CNCc1ccc(C(=O)O)s1		2.57
O=C(Nc1ccccc1)O/N=C1\CCCCC1c1ccc([N+](=O)[O-])cc1[N+](=O)[O-] (stereo not given)		4.78
CC1(C)CC(=O)C=C(c2cccc3c2Oc2ccccc2S3)C1		-3.41
COC(=O)[C@@H]1C[C@H]2CC[C@H](O)C[C@H]2N1Cc1ccc(N2CCN(C)CC2)cc1		-1.08
O=C(Nc1ccc2c(c1)CCC2)c1cccc(S(=O)(=O)N2CCN(c3ccc(F)cc3)CC2)c1		8.68
COc1cccc(NC(=O)CSC2=Nc3ccccc3C3=NC(CC(=O)NC4CCCCC4)C(=O)N23)c1 (stereo not given)	inactive	
N#Cc1ccc(CSc2nnc3ccccn23)cc1		-0.254
COc1ccc(-c2nc3ccccc3c(=O)n2CCc2ccc(O)cc2)cc1	21.3 µM (active)	
CC1CCCCN1S(=O)(=O)c1ccc(S(=O)(=O)N(CC(=O)Nc2ccccc2)Cc2cccs2)cc1 (stereo not given)		1.69
CC(=O)Nc1ccc(/C=N/NC(=O)c2cccs2)cc1	12 µM (active)	
COc1cccc2cc(-c3nc(Cl)c4c5c(sc4n3)CC(C)CC5)c(=O)oc12 (stereo not given)		-13.3
CC(=O)NC(CC(=O)Nc1cccc(S(=O)(=O)N2CCCC2)c1)c1ccccc1 (stereo not given)		-3.53
CC(=O)N1CCc2cc(Br)cc(S(=O)(=O)CCC(=O)NCCc3ccc(Cl)cc3)c21		-10.7
Cc1cc(N(C)C)cc(C)[n+]1[O-]		1.72
CCOC(=O)N1CCc2c(sc3c2c(=O)n(Cc2ccccc2)c(=O)n3CC(=O)Nc2cccc(C)c2)C1		-1.56
Cc1ccc(S(=O)(=O)N(C)C)cc1NC(=O)c1ccc(-n2cncn2)c([N+](=O)[O-])c1		-3.04
O=C(COc1ccccc1O)NC1CCCC1		-1.18
CCOc1ccc(-c2cc(C)n3nc(C(=O)Nc4ccc(C)c(C)c4)cc3n2)cc1		2.77
CCc1cc2c(-c3ccccc3)cc(=O)oc2c2c1OCN(Cc1ccc(C)cc1)C2		-2.21
CCOc1ccc(C(=O)Nc2ccc(CN3CCOCC3)cc2)cc1Cl	7.57 µM (active)	
CCC(=O)c1c[nH]c(C(=O)NCC2CCCO2)c1 (stereo not given)		-1.61
O=C(O)CCCCCCCCc1cn(CN2C(=O)c3ccccc3C2=O)nn1		-0.842
CCOC(=O)c1c(SCC(=O)Nc2cccc(C)c2C)nc(=O)[nH]c1C		2.11
CCCCOC(=O)Nc1nnc(CC(=O)NCc2ccccc2)s1		0.516

SMILES	Potency	activity change, negative = inhibition [%]
CCCOc1cccc(C(=O)NCCCNC(=O)c2cccnc2)c1		3.75
COc1ccc(CN2C(=O)C(C)S/C2=N/N=C/c2ccco2)cc1 (stereo not given)	15.1 µM (active)	
CC(OC(=O)CNC(=O)c1cccc(F)c1)C(=O)NC1CCCCC1C (stereo not given)		-0.117
C/C(=N\NC(=O)c1cc2c(s1)CCC(C)C2)c1cccnc1 (stereo not given)	16.9 µM (active)	
COc1ccc(OC)c(NC(=O)c2sc3nc(C)cc(C)c3c2N)c1		-0.687
Cc1cc(NC(=O)COc2ccc([N+](=O)[O-])cc2)no1		2.75
CCOc1ccc(CNCc2c(C(=O)O)c(C)n(Cc3cccc(OC)c3)c2C)cc1OC		-5.96
COc1ccc(OC(C)C(=O)NCCc2nc3ccccc3[nH]2)cc1 (stereo not given)		-0.594
CCn1c2c(c(=O)n3ncc(C(=O)N4CCN(c5ccccc5)CC4)c13)CN(Cc1ccc(OC)cc1)CC2		-2.48
Cc1ccc(N2C(=O)C3N=NN(CC(=O)N4N=C(c5cccc6ccccc56)CC4c4ccccc4)C3C2=O)cc1 (stereo not given)		-0.523
Cc1cc(/C=C2\SC(=Nc3ccc(N4CCOCC4)cc3)N(C)C2=O)c(C)n1-c1cccnc1		-18.2
COCCNC(=O)CSc1nc(-c2ccccc2)[nH]c1-c1ccc(C)cc1		-6.21
CCOc1ccc(NC(=O)CN(Cc2ccccc2)S(=O)(=O)c2ccc(Cl)cc2)cc1		-5.84
Fc1cccc(-n2ncc3c2ncn2nc(-c4ccccc4Cl)nc32)c1		-1.28
CN(C(=O)CSc1nnc(-c2ccc(C(C)(C)C)cc2)n1C)C1CCS(=O)(=O)C1 (stereo not given)	15.1 µM (active)	
Cn1c(=O)c2c(ncn2CC(=O)Nc2cccc(C(F)(F)F)c2)n(C)c1=O		1.3
O=C(Nc1nncs1)c1cccc(S(=O)(=O)N2CCCCC2)c1		-1.04
O=C(C1CCC(Cn2c(=O)c3sccc3n(Cc3ccccc3F)c2=O)CC1)N1CCCCC1 (stereo not given)		-10.1
COc1ccc(CCNC(=O)c2ccc3c(c2)nc(C)n3-c2ccc(Br)cc2)cc1OC		-2.6
Cc1ccc(-c2nnc(Nc3ccc(OCC(N)=O)cc3)c3ccccc23)cc1S(=O)(=O)NCC1CCCO1 (stereo not given)		-26.1
Cc1cccc(-n2ncc(C(=O)N3CCC(C)CC3)c2C2CCN(C(=O)OC(C)(C)C)CC2)c1		-2.75
CC(=O)NC(Cc1c[nH]c2ccccc12)C(=O)O (stereo not given)		5.21
Cc1ccccc1OCc1ccc(-c2nc(C#N)c(N3CCCCC3)o2)o1		3.38
O=C(CC1N=C2c3ccccc3N=C(SCc3cccc(Cl)c3)N2C1=O)NCc1ccc2c(c1)OCO2 (stereo not given)		-9.72
O=C(Nc1ccc(-c2nnc(-c3ccccc3)o2)cc1)C1CCCO1 (stereo not given)	3.38 µM (active)	
CC1=CC(C)(C)N(C(=O)CSc2nnc(-c3ccccc3)o2)c2ccc(C)cc21		0.191
c1ccc(-c2ccc(OCCN3CCOCC3)cc2)cc1	16.9 µM (active)	

SMILES	Potency	activity change, negative = inhibition [%]
CS(=O)(=O)C1=NN2C(=N)/C(=C\c3ccc(OCCOc4ccccc4)cc3)C(=O)N=C2S1		5.51
Cc1cccc(NC(=O)CSc2nc(-c3ccco3)cc(C(F)(F)F)n2)c1C		1.44
CCNC(=S)NNC(=O)c1ccc2ncccc2c1		-6.07
NC(=O)c1cc2ccccc2o/c1=N/NC(=O)c1cccc(F)c1		-6.69
Cc1nc(NC(=O)c2ccc3c(c2)OCCO3)ccc1Br	1.51 µM (active)	
O=C(CSC(=S)N1CCOCC1)c1ccccc1	3.01 µM (active)	
Cc1cc(C(=O)O)ccc1[N+](=O)[O-]		2.58
Cc1ccc(S(=O)(=O)c2nc(-c3cccs3)oc2N2CCCCC2)cc1		-14
CCN(CC)CC(=O)Nc1nn(-c2ccccc2)nc1C(N)=O		-26.6
CCOC(=O)c1cnc2c(c(C)nn2CC)c1Cl		1.72
CCN(CC)c1ccc(NC(=O)Cn2nc3c(cc2=O)CCCC3)c(C)c1		-0.779
COCCCNC(=O)c1ccc(CNS(=O)(=O)c2ccc(NC(C)=O)cc2)cc1	16.9 µM (active)	
Cc1ccc2cccc(NC(=O)C(C)Oc3ccc(C)c(C)c3)c2n1 (stereo not given)		-7.04
CC(=O)Nc1nc(N(C)C)nc(N(C)C)n1	26.9 µM (active)	
COc1ccccc1N1CCN(C(=O)C2Cc3ccccc3CN2C(=O)c2ccco2)CC1 (stereo not given)		3.04
CCN(CC(=O)NCCc1ccccc1)S(=O)(=O)c1ccc(C)cc1	inactive	
CN(CC(=O)Nc1ccc(OC(F)(F)F)cc1)C(=O)C1CCC1		-4
Cc1cc(C)cc(OCC(=O)NNC(=O)c2cc3ccccc3oc2=O)c1		-3.62
COc1cc2ccccc2cc1C(=O)N1CCOCC1		4.45
Cc1occc1C(=O)NNC(=S)NCC(C)C		-0.662
COc1ccc(NC(=O)CN2C(=O)CSC2=O)cc1		-17.3
COc1cccc(NC(=O)Cn2c(=O)cc(C)c3c(C)nn(-c4cccc(F)c4)c32)c1		-13.9
COc1ccc(C(=O)NC2=NCCS2)c(OC)c1	6.01 µM (active)	
O=C(Cc1ccccc1)NNC(=O)C1CCN(c2ncccn2)CC1		-1.06
